Experimental data from PubChem BioAssay (NCATS).
Records with an inconclusive call do not appear. Activity calls are given as the source filed them. Unless noted, calls come from the whole dose curve; as a rule, active = well fitted curve in the direction sought with a large enough effect; inconclusive = small, poorly fitted or top-dose-only effect, or another doubt; inactive = no such curve, though single readings can be large; an effect the other way counts as inactive or inconclusive.

How the values were obtained:
[1] = molecular target: Nuclear receptor ROR-gamma (Homo sapiens) (UniProt P51449); test: qHTS assay for small molecule antagonists of the retinoid-related orphan receptor gamma (ROR-gamma) signaling pathway (AID 651802); note: series mostly up to about 92 µM; nearly all actives have a fitted effect of over 60% in size
Outline: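 CHO cells carrying TET-inducible ROR-gamma and an ROR response element–luciferase reporter were exposed to compound, then induced with doxycycline. After 16hr at 37C, luminescence was read; lower signal indicates antagonism.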

[2] = qHTS assay for small molecule antagonists of the retinoid-related orphan receptor gamma (ROR-gamma) signaling pathway - cell viability counter screen (AID 720652; active = well fitted curve in the direction sought with a large enough effect in the repeat runs; an effect the other way counts as inactive or inconclusive;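 note: series mostly up to about 92 µM; compound exposure lasted 16 hr before ATP read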)
Source text: National Center for Advancing Translational Sciences [NCATS]
NIH Chemical Genomics Center [NCGC]
National Institutes of Environmental Health Sciences [NIEHS]
National Toxicology Program [NTP]
Nuclear steroid hormone receptors are involved in many biological processes including inflammatory responses, cell proliferation, and apoptosis. Environmental factors or compounds disrupting these nuclear receptor pathways and gene expression may promote susceptibility to immunotoxicants and autoimmune diseases. One important group of these expression factors are the retinoid-related orphan receptors. […]
The CHO cell-based assay utilizes a TET-inducible ROR expression factor and ROR response element-LUC reporter gene. Reporter activity was induced using doxycycline and measured after 16hr incubation. Luminescence was read using Viewlux (PerkinElmer), where a decrease in reporter activity would show a decrease in luminescence. The cytotoxicity of the compounds against ROR response-Luc reporter gene cell line was quantified by measuring the intracellular ATP content.
1,000 cells in 4 uL/well were dispensed into white wall/solid bottom 1536-well plates using a Multidrop Combi (Thermo Scientific) dispenser. […] The luminescence intensity was quantified on a ViewLux plate reader (PerkinElmer).

[3] = molecular target: Arylsulfatase A (Homo sapiens) (UniProt P15289); test: qHTS screen for enhancers of Arylsulfatase A (ASA1): LOPAC Validation Assay (AID 720538); details: outcome: dose series up to 57.5 µM
Outline: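 Enhancer assay in patient-derived MLD fibroblasts carrying ASA-I179S: 48 h compound exposure at 37 C, then 14 h room-temperature pNCS turnover (0.5 mM final) in lysis buffer. Read by fluorescence at 525/598 nm after NaOH stop.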

Chain of Arylsulfatase A (Homo sapiens) (P15289 whole entry, looked up): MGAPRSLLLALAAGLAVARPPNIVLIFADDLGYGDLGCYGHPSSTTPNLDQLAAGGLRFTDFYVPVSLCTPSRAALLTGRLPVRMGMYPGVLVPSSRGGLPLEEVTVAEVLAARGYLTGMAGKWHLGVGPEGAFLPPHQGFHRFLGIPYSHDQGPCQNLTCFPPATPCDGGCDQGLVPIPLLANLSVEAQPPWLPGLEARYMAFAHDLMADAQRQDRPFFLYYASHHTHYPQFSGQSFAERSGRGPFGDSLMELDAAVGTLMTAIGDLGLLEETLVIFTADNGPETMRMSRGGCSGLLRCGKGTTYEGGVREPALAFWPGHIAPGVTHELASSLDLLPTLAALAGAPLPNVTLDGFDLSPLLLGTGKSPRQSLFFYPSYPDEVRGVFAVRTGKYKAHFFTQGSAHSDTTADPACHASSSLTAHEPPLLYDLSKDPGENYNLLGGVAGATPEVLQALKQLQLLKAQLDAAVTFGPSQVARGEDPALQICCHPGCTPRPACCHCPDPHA
Chain of Nuclear receptor ROR-gamma (Homo sapiens) (P51449 whole entry, looked up): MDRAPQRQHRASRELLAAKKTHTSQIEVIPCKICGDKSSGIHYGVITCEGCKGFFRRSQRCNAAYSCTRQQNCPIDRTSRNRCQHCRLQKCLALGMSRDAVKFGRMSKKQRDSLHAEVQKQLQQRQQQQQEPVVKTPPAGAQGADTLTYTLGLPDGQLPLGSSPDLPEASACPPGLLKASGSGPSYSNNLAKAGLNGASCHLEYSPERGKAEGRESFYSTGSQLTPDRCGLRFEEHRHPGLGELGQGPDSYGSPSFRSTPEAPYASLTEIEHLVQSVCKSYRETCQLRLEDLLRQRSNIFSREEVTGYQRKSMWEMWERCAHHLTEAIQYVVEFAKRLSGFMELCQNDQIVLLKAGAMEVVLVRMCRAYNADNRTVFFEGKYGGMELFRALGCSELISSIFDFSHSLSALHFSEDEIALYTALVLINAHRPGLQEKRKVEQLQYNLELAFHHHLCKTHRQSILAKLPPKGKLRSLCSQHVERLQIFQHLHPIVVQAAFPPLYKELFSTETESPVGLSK

With Cc1cc(O)c2c(c1)C(=O)c1cccc(O)c1C2=O the outcome [1] was “inactive” and the outcome [2] was “inactive”.

For CN[C@H](CC(C)C)C(=O)N[C@H]1C(=O)N[C@@H](CC(N)=O)C(=O)N[C@@H]2C(=O)N[C@H]3C(=O)N[C@H](C(=O)N[C@H](C(=O)O)c4cc(O)cc(O)c4-c4cc3ccc4O)[C@H](O)c3ccc(c(Cl)c3)Oc3cc2cc(c3O[C@@H]2O[C@H](CO)[C@@H](O)[C@H](O)[C@@H]2O[C@H]2C[C@](C)(N)[C@H](O)[C@H](C)O2)Oc2ccc(cc2Cl)[C@H]1O, the outcome [3] was “inactive”.

In the case of O=c1[nH]c(=O)n([C@H]2C[C@@H](O)[C@@H](CO)O2)cc1C=CBr, the outcome [3] is reported as “inactive”.
